Source: PubChem BioAssay
PLK1 PBD block: blocks phosphopeptide binding to human PLK1 polo-box domain. P53350. Plk1 PBD binding of FITC phosphopeptide, fluorescence polarization. Potency, µM, usual class: inhibitors. 2.8% of 360,000 active. AID 720504; also: series mostly up to about 57 µM; nearly all actives have a fitted effect of over 65% in size
Target sequence (P53350 whole entry, looked up, the tested form may be a part): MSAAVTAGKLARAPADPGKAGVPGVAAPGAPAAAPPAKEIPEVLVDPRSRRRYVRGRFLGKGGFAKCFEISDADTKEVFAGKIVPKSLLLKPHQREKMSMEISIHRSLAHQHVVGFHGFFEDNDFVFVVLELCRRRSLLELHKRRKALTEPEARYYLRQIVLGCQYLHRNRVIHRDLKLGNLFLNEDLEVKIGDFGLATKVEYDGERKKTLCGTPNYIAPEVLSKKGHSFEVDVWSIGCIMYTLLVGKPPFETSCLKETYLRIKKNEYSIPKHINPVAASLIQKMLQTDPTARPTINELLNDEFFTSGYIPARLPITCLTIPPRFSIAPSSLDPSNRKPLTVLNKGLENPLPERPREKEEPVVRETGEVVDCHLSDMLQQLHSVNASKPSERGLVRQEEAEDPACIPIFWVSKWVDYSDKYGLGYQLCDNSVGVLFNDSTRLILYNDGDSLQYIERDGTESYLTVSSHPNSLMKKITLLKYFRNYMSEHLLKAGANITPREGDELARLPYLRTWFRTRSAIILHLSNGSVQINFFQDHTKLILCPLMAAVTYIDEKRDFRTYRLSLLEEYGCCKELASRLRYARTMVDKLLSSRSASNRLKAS
Tau ThT inhib: blocks human tau fibril formation measured by thioflavin T; 2.1% of 270,000 active; Potency, µM (highest dose often 57.4 µM), usual class: inhibitors; recombinant tau K18 P301L, heparin-induced fibrillization, ThT fluorescence; P10636; also: nearly all actives have a fitted effect of over 55% in size
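Heparin-induced fibrillization of the P301L-mutant K18 repeat-domain fragment of human tau was followed by ThT binding in quantitative high-throughput format.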
VDR inh: vitamin D3 receptor (human) inhibition | VDR-SRC2-3 peptide fluorescence polarization, 2 h | 0.93% of 400,000 active | Potency, µM, most hits filed as inhibitors | P11473
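FP read-out; VDR + SRC2-3 coactivator peptide; 23 nl compound by pintool; 2 h RT incubation; reagents held at 4 deg C, protected from light.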
Tau fluor cs: counter-screen for tau fibril formation inhibitors; tau K18 P301L Alexa594 fluorescence, heparin fibrillization; Potency, µM (top dose mostly 57.7 µM); 0.93% of 280,000 active; AID 1463; also: nearly all actives have a fitted effect of over 55% in size
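Human tau K18 P301L (15 uM unlabeled, 0.24 uM Alexa 594-labeled) in 100 mM sodium acetate pH 7 with 20 uM heparin, 6 hr at 37 C. ThT 30 uM added, 1 hr ambient; Alexa 594 FP and total fluorescence read at 555/632 nm.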
Sfp inh: Sfp phosphopantetheinyl transferase inhibition; 3.5% of 310,000 active; Potency, µM, usual class: inhibitors; Q9F4F7; Biochemical Sfp PPTase activity, qHTS;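 also: the enzyme is Sfp with the accession as filed and its product quenches rhodamine fluorescence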
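Fluorescence-quenching assay with 15 nM Sfp, 5 uM rhodamine-CoA and 12.5 uM BHQ-2-labelled ybbR peptide in pH 7.6 Hepes/MgCl2 buffer. Enzyme was pre-incubated with compound for 15 min at room temperature. Rate was taken from the 30-min fluorescence change (525/598 nm).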
Tau FP inhib: inhibitors of human tau fibril formation | P10636 | K18 P301L tau heparin fibrillization, Alexa594 FP, 6 h | Potency, µM (series often up to 57.7 µM), hits mostly inhibitors | 0.39% of 280,000 active; also: nearly all actives have a fitted effect of over 55% in size
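Recombinant K18 P301L […], labeled with Alexa 594 at 0.24 uM over 15 uM unlabeled; heparin inducer 20 uM final; 37 C, 6 hr; FP endpoint.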
Each line names hits and unclear results; the compound was inactive in the other large screens; ! = a repeat was not active; [ ] = dose if it differs, or a comment. In the library only some 6% were active in any assay of this set; here they are far more common. Calls follow the shape of the dose curve; as a rule, active = well fitted curve in the direction sought with a large enough effect; inconclusive = small, poorly fitted or top-dose-only effect, or another doubt; inactive = no such curve, though single readings can be large; an effect the other way counts as inactive or inconclusive.

Cc1ccc2nc(SCc3cn4cccnc4n3)[nH]c2c1	PLK1 PBD block 26.7µM, VDR inh inconclusive
CCOc1cc(/C=N/NC(=O)CNc2cccc(C)c2)ccc1OC(=O)c1ccccc1	Tau ThT inhib inconclusive, Tau fluor cs 14µM[quencher]
COC(=O)c1ccc(NC(=O)CN(Cc2ccccc2)S(=O)(=O)c2ccc(Cl)cc2)cc1	Tau fluor cs inconclusive, Tau FP inhib inconclusive (no result: PLK1 PBD block, Sfp inh)
CC(=O)N1CCCc2cc(S(=O)(=O)N(C)CC(=O)Nc3cccc(Cl)c3C)ccc21	none (no result: PLK1 PBD block, Sfp inh)
Nc1nn2cc(-c3ccc(Br)cc3)nc2c2ccccc12	Tau fluor cs inconclusive, Tau FP inhib inconclusive (no result: Tau ThT inhib)
CCc1ccccc1N(C)C(=O)Cn1cnc2sc(C)c(S(=O)(=O)N3CCN(c4ncccn4)CC3)c2c1=O	none (no result: PLK1 PBD block, Sfp inh)
c1ccc(-c2nc(-c3ccncc3)n[nH]2)nc1	Sfp inh 14µM
COc1ccc(C(=O)NCCn2cc(SCC(=O)Nc3ccc(F)cc3)c3ccccc32)cc1	Tau ThT inhib inconclusive, Tau fluor cs 14µM[quencher], Tau FP inhib inconclusive (no result: PLK1 PBD block, Sfp inh)
CNC(=O)N(O)C1N(/N=C/c2cc(Br)ccc2O)C(=S)SC1(C)C (stereo not drawn)	Sfp inh 79µM (no result: Tau ThT inhib, Tau fluor cs, Tau FP inhib)
O=c1c(-c2ccco2)[n+]([O-])c2ccccc2n1OCc1c(F)cccc1F	PLK1 PBD block inconclusive, Tau ThT inhib inconclusive, Sfp inh 50µM
CCOC(=O)C(=CNc1cc(C)nn1-c1ccc(Cl)cc1)C(=O)OCC	none
O=C(c1ccc2c(c1)OCO2)[C@@H]1[C@@H]2C(=O)N(C3CCCCC3)C(=O)[C@@H]2C2c3ccccc3C=CN21 (stereo partly drawn)	Tau ThT inhib 28µM, Tau fluor cs inconclusive, Tau FP inhib inconclusive
C/C=C/COC(=O)c1[nH]c2c(c1C)C(=O)CC(c1ccco1)C2 (stereo not drawn)	PLK1 PBD block inconclusive, Tau ThT inhib inconclusive, VDR inh inconclusive, Sfp inh 50.1µM
Cc1cccc(NC(=O)CCC(=O)OCC(=O)c2ccc(Oc3ccc([N+](=O)[O-])cc3)cc2)c1	PLK1 PBD block 11µM, VDR inh inconclusive
Cc1cc(C)c(NC(=O)CSc2nc(=O)n(Cc3cccnc3)c3c2CCC3)c(C)c1	none (no result: PLK1 PBD block, Sfp inh)
CC(C)(C)OC(=O)[C@H](Cc1ccccc1)NC(=O)c1[nH]cnc1C(=O)Nc1cccc(Cl)c1	Tau fluor cs inconclusive, Tau FP inhib 22µM
CCOc1cccc2c1OC1(C)CC2NC(=O)N1c1ccc(OC)cc1 (stereo not drawn)	PLK1 PBD block 13µM
Cc1cc(Br)cn2c(Cc3ccccc3)c(-c3ccccc3)nc12	none (no result: Tau ThT inhib, VDR inh, Tau fluor cs, Sfp inh, Tau FP inhib)
O=C(CCCCn1c(=O)c2ccccc2n(CC(=O)Nc2ccc(F)cc2F)c1=O)NCCc1ccccc1	none (no result: PLK1 PBD block, Sfp inh)
c1ccc(CNc2cc(-c3ccoc3)ncn2)cc1	VDR inh 12.6µM, Sfp inh 31.6µM (no result: PLK1 PBD block, Tau ThT inhib, Tau fluor cs, Tau FP inhib)
COc1ccccc1C(NC(C)=O)c1cc(Cl)c2cccnc2c1O (stereo not drawn)	none (no result: Tau ThT inhib, Tau fluor cs, Tau FP inhib)
CNc1ccc(Br)cc(C(=O)/C=C/c2cccc(OC)c2OC)c1=O	Tau ThT inhib 14µM, Tau fluor cs inconclusive, Sfp inh 13µM, Tau FP inhib inconclusive
Cc1cccn2c(=O)c(C(=O)NCCc3ccccc3)cnc12	Tau FP inhib inconclusive (no result: PLK1 PBD block, Sfp inh)
C#CCOCCOCCOCCNc1nc(N2CCN(C(=O)[C@H](Cc3ccc(O)cc3)n3cc([C@@H](N)C(C)CC)nn3)CC2)nc(N2CCN(C(=O)[C@H](Cc3cc4ccccc4[nH]3)n3cc([C@@H](N)CC(C)C)nn3)CC2)n1 (stereo partly drawn)	Tau ThT inhib inconclusive, Sfp inh 50µM
Nc1cc(N)nc(SCc2cc(=O)oc3cc4c(cc23)CCC4)n1	PLK1 PBD block 27µM
O=C(O)CCc1ccc(-c2cccs2)n1NC(=O)c1ccccc1Br	Sfp inh inconclusive
O=C(CSc1ncc(-c2ccccc2)[nH]1)Nc1ccccc1F	Tau fluor cs inconclusive
O=C(NN=Cc1c(O)ccc2ccccc12)c1ccc2c(c1)OCO2	none (no result: Tau ThT inhib, Tau fluor cs, Sfp inh, Tau FP inhib)
Cc1ccccc1NC(=O)c1c(C)oc2ccc(O)c(CN3CCCC(C)C3)c12 (stereo not drawn)	none (no result: PLK1 PBD block, Sfp inh)
O=[N+]([O-])c1cccc(-c2nc(-c3ccccc3)c(-c3cccs3)[nH]2)c1	Tau fluor cs inconclusive
COc1ccc(CNC(=O)Cc2c(C(=O)O)c(C)cn2C)cc1	none (no result: PLK1 PBD block, Sfp inh)
O=S(=O)(NCC(O)COCc1ccco1)c1cccs1 (stereo not drawn)	Sfp inh 45µM
CN=C1N[C@H](c2ccccc2)N(c2ccccc2)S1	Tau ThT inhib 20µM, VDR inh 25µM, Sfp inh 112µM, Tau FP inhib 32µM (no result: PLK1 PBD block)
COC(=O)c1ccc(Cl)cc1NC(=O)N1CCCn2nc(C)cc21	none (no result: PLK1 PBD block, Sfp inh)
